Results: the supplement of paper PMC3545927
This is one part of the list. The hit rate among all sequences tested is not known here.

Biological target: furin, P09958
Test: furin cleavage Z-score vs untreated control; higher = more cleavage, active = 3.5 or more, inactive = 1 or less, 8 variable residues between constant flanks
Summary of the method: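 To give the cleavage Z-score, log read counts were set against furin-free reactions, lowess-adjusted and scaled by median absolute deviation. These counts came from PCR adapter-tagged, sequenced DNA released when purified furin cut 8-mer peptides fused to a cDNA oligonucleotide and held on magnetic beads by their N-terminus. Digests were 0.01 ml, 1:10 enzyme:substrate, in 50 mM HEPES pH 7.5 with CaCl2 and NaCl, for 7.5, 15 or 30 min.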

furin, P09958, sequence (P09958 whole entry): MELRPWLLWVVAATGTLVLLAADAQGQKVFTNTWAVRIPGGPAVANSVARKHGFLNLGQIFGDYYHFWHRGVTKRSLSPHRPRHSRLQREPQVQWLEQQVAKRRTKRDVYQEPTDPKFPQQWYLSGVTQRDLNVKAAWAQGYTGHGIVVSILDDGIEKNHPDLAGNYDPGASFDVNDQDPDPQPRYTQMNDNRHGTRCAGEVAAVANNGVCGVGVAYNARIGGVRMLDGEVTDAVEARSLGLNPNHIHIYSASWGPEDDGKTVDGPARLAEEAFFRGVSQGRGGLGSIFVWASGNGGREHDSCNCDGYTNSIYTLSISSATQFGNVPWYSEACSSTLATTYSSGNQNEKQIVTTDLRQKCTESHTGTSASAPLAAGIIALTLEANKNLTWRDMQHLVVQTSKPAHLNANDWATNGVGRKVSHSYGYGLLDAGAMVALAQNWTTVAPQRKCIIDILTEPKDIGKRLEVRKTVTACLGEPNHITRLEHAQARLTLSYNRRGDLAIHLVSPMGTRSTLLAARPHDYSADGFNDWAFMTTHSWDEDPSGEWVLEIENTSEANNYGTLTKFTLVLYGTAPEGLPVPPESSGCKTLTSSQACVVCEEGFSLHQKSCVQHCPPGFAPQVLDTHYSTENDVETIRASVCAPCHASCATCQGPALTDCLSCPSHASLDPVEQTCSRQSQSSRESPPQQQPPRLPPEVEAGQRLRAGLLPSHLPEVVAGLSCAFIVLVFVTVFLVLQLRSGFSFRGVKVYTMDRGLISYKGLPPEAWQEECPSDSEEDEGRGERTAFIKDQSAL

| Sequence | furin cleavage Z-score (7.5 min) | furin cleavage Z-score (15 min) | furin cleavage Z-score (30 min) |
| --- | --- | --- | --- |
| CAMEECNQHLAGNASASA [HC38] | 0.469 (inactive) | 2.66 | 0.708 (inactive) |
| CARCARSSFTAGNASASA [FS-2895] | -1.39 (inactive) | -0.507 (inactive) | -0.615 (inactive) |
| CAVPAKSVCGAGNASASA [HC409] | -1.6 (inactive) | 0.783 (inactive) | -0.986 (inactive) |
| CALHCPTDCFAGNASASA [HC450] | 0.987 (inactive) | -0.346 (inactive) | 0.0192 (inactive) |
| CAHSYSPGEIAGNASASA [HC1608] | -0.391 (inactive) | -1.22 (inactive) | -0.845 (inactive) |
| CAYHHKFNSSAGNASASA [HC382] | -0.863 (inactive) | -0.739 (inactive) | -0.583 (inactive) |
| CAARNRQKRFAGNASASA [FS-1308] | 9.16 (active) | 10.4 (active) | 8.81 (active) |
| CAGPGREDRFAGNASASA [FS-1590] | 0.0501 (inactive) | -0.782 (inactive) | 0.43 (inactive) |
| CAARPRWIWFAGNASASA [HC1654] | 0.126 (inactive) | 1.51 | 1.36 |
| CATVGRVKRFAGNASASA [FS-306] | 9.9 (active) | 9.6 (active) | 9.08 (active) |
| CAVCARAQAPAGNASASA [HC957] | -0.611 (inactive) | -0.626 (inactive) | 0.901 (inactive) |
| CAPIDTTIMAAGNASASA [HC1437] | -1.63 (inactive) | 0.33 (inactive) | -1.75 (inactive) |
| CAMVECSQHLAGNASASA [HC1690] | 1.97 | 0.64 (inactive) | 0.696 (inactive) |
| CAHDVVCCSMAGNASASA [HC2115] | -0.409 (inactive) | -0.66 (inactive) | 0.0366 (inactive) |
| CAVKCCSMSYAGNASASA [HC2014] | -0.221 (inactive) | 0.288 (inactive) | -1.16 (inactive) |
| CAQLRRLKRNAGNASASA [FS-284] | 13 (active) | 12.1 (active) | 9.76 (active) |
| CATARHTPVNAGNASASA [HC1570] | -0.556 (inactive) | -0.38 (inactive) | -0.627 (inactive) |
| CANSTALNCNAGNASASA [HC372] | 1.61 | 1.23 | 0.944 (inactive) |
| CAQLRRYPRNAGNASASA [FS-1249] | 10 (active) | 10.4 (active) | 8.2 (active) |
| CAASAYQVRNAGNASASA [HC255] | 2.82 | -0.339 (inactive) | 0.446 (inactive) |
| CALSFRLKRNAGNASASA [FS-1372] | 12.3 (active) | 11.1 (active) | 9.61 (active) |
| CAQLRRHIDLAGNASASA [HC289] | -1.12 (inactive) | 0.114 (inactive) | 0.176 (inactive) |
| CAVYYLTRDPAGNASASA [HC1561] | -0.916 (inactive) | -0.905 (inactive) | -0.163 (inactive) |

| Sequence | furin cleavage Z-score (7.5 min) | furin cleavage Z-score (15 min) | furin cleavage Z-score (30 min) |
| --- | --- | --- | --- |
| CAEEVSFRVGAGNASASA [HC1232] | 0.0764 (inactive) | 1.08 | -0.114 (inactive) |
| CATVVTSTWVAGNASASA [HC2158] | 0.721 (inactive) | 0.128 (inactive) | 0.308 (inactive) |
| CAINSVWKDLAGNASASA [HC1430] | 0.0949 (inactive) | 0.0646 (inactive) | 0.992 (inactive) |
| CAEILRKSRRAGNASASA [HC1297] | -0.468 (inactive) | 1.48 | -0.599 (inactive) |
| CAFCCRKKRRAGNASASA [FS-586] | 3.8 (active) | 4.73 (active) | 5.93 (active) |
| CAHSERKKRRAGNASASA [FS-249] | 8.63 (active) | 10.6 (active) | 10.2 (active) |
| CAAGIAYFSMAGNASASA [HC339] | -0.0596 (inactive) | 0.534 (inactive) | -0.966 (inactive) |
| CAGGSRWRRSAGNASASA [FS-124] | 6.79 (active) | 5.09 (active) | 5.21 (active) |
| CAQGNRWRRSAGNASASA [FS-139] | 14.1 (active) | 13 (active) | 9.79 (active) |
| CAITYSTYGKAGNASASA [HC806] | 0.0361 (inactive) | -1.76 (inactive) | 1.03 |
| CAAVGRAGRDAGNASASA [FS-11] | 0.567 (inactive) | 1.42 | 0.637 (inactive) |
| CAAGQRLRRDAGNASASA [FS-395] | 12 (active) | 10.2 (active) | 8.42 (active) |
| CACVPRMRRPAGNASASA [FS-753] | 0.288 (inactive) | -2.19 (inactive) | 0.777 (inactive) |
| CAAVPRLRRDAGNASASA [FS-644] | 11.8 (active) | 12.1 (active) | 8.75 (active) |
| CAGDVVCCSMAGNASASA [HC2116] | 0.0391 (inactive) | -0.825 (inactive) | -0.011 (inactive) |
| CAVVCASMSYAGNASASA [HC81] | 0.42 (inactive) | 1.25 | -0.0546 (inactive) |
| CAVLVVLLLFAGNASASA [HC346] | -1.01 (inactive) | -0.224 (inactive) | -0.108 (inactive) |
| CAVLVGGVLAAGNASASA [HC991] | -0.269 (inactive) | -2.26 (inactive) | -1.24 (inactive) |
| CAVLVRKRRAAGNASASA [FS-1178] | 12 (active) | 12.9 (active) | 8.97 (active) |
| CASQRRKRRAAGNASASA [FS-381] | 6.33 (active) | 6.94 (active) | 4.52 (active) |
| CAGGPRKRRAAGNASASA [FS-26] | 5.06 (active) | 5.01 (active) | 3.88 (active) |
| CAGAPLGGAAAGNASASA [HC231] | -0.433 (inactive) | -0.224 (inactive) | -0.596 (inactive) |
| CAKSYRKRRAAGNASASA [FS-47] | 9.96 (active) | 10.6 (active) | 7.5 (active) |
